Results published in PubChem BioAssay.
Several values for one entry are separate records, joined by “and”; a condition that tells them apart may be missing. Equal values may be shown once. Some compounds were tested as several samples or in several runs, with calls that do not always agree. Activity calls are given as the source filed them. Cut-off read from the data, not from the text of the source, unless noted: active = parasite load remaining mostly below about 12% (no sharp cut-off); inactive = mostly above about 10%.

Tests used:
[1] = liver-stage malaria parasite growth inhibition, primary screen, cell-based, HepG2, luciferase luminescence, HepG2 viability (AID 624349);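 note: 100% = mean of DMSO negative control wells on the same plate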; conditions: P. berghei liver stage in HepG2, luciferase luminescence, concentration not given here; parasite load remaining: stronger effect = lower value; viability: measured here: HepG2 viability without parasites
[2] = test system: Hepatitis C virus NS3 helicase; assay: HCV NS3 helicase inhibitors, primary screen, biochemical, fluorescence polarization, LOPAC1280 library (AID 687035; in the data active = inhibition above about 37%); conditions: Purified HCV NS3 helicase, Cy5-dT15 ssDNA binding fluorescence polarization; stronger effect = higher value; concentration not given here
[3] = Cy5 fluorescence quenching or enhancement artefacts, artefact control for HCV NS3 helicase inhibitor project, biochemical, LOPAC1280 (AID 687037; call rule not given here); conditions: Cy5-DNA-NS3h complex fluorescence interference counterscreen
[4] = stimulators of nuclear beta-catenin in C2C12, primary screen, imaging, WNT3A-conditioned medium, mouse C2C12, NPC library (AID 1117326; in the data active = nuclear beta-catenin stimulation mostly above about 4.2%, no sharp cut-off; inactive = mostly below about 10%); conditions: stronger effect = higher value
[5] = Cy5 fluorescence interference with SSB-bound oligo, artefact control for HCV NS3 helicase inhibitor project, biochemical, NIH Clinical Collection, E. coli SSB (AID 743268; call rule not given here)
[6] = test system: Hepatitis C virus NS3 helicase; assay: HCV NS3 helicase inhibitors, primary screen, biochemical, fluorescence polarization, NIH Clinical Collection (AID 743270; call rule not given here); conditions: NS3 helicase binding to Cy5-dT15 DNA, stronger effect = higher value, concentration not given here
[7] = molecular target: Single-stranded DNA-binding protein (Escherichia coli (strain K12)) (UniProt P0AGE0); assay: E. coli SSB displacement from DNA, counter-screen for HCV NS3 helicase inhibitor project, biochemical, fluorescence polarization, NIH Clinical Collection (AID 743271; in the data active = inhibition above about 28%); conditions: stronger effect = higher value, concentration not given here
[8] = fluorescence interference in NS3h assay format, artefact control for HCV NS3 helicase inhibitor project, biochemical, NIH Clinical Collection (AID 743272; call rule not given here;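 note: HCV NS3 helicase with a Cy5 labelled single stranded DNA probe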); conditions: fluorescence interference counterscreen, stronger effect = lower value
[9] = test system: Neuropilin-2 / VEGF-C interaction (human); assay: inhibitors of NRP2–VEGF-C binding, biochemical, microplate binding format, z-score (AID 743281; call rule not given here); conditions: microplate NRP2/VEGF-C binding assay; stronger effect = lower value

Structure (SMILES)	parasite load remaining [1]	viability [1]	inhibition [2]	fluorescence ratio (interference) [3]	nuclear beta-catenin stimulation ([4]; at 10 µM)	nuclear beta-catenin stimulation ([4]; stimulation, at 2 µM)	fluorescence ratio [5]	inhibition [6]	inhibition [7]	fluorescence ratio [8]	z-score [9]	outcome [9]
O=C(O)CCCCCCCC(=O)O	102% (inactive) and 78.4% (inactive)	69% and 83.5%	0% (inactive)	0.9 (inactive)	0.3% (inactive)	-0.5%						
NC(=O)c1ncn([C@@H]2O[C@H](CO)[C@@H](O)[C@H]2O)n1	64.8% (inactive) and 245% (inactive) and 27% (inactive)	80.3% and 108% and 67%	-6% (inactive)	0.9 (inactive)	1.7% (inactive)	2.6%						
CC1(C)NC(=O)N(c2ccc([N+](=O)[O-])c(C(F)(F)F)c2)C1=O	54.2% (inactive) and 50.4% (inactive) and 7.05% (inactive)	92.2% and 99% and 125%	-2% (inactive)	1 (inactive)	-0.3% (inactive)	2.1%						
NC(=O)NO	113% (inactive) and 59.4% (inactive)	74.6% and 101%	-3% (inactive)	1 (inactive)	-0.1% (inactive)	4%						
Nc1ccc(S(=O)(=O)Nc2ccnn2-c2ccccc2)cc1	33% (inactive) and 120% (inactive) and 106% (inactive)	49.4% and 69.4% and 93.2%	1% (inactive)	1 (inactive)	0.1% (inactive)	-0.2%						
C[C@H]1O[C@@H](n2cc(F)c(=O)[nH]c2=O)[C@H](O)[C@@H]1O	43.4% (inactive)	83%	-1% (inactive)	1 (inactive)	1.3% (inactive)	0.4%						
C[C@]12C=CC(=O)C=C1CC[C@H]1[C@@H]3C[C@@H](O)[C@](O)(C(=O)CO)[C@@]3(C)C[C@H](O)[C@@]12F	59.1% (inactive) and 78.5% (inactive) and 29.4% (inactive)	105% and 93.7% and 75%	-2% (inactive)	1 (inactive)	-1.1% (inactive)	-0.2%						
CN(C)CCCN1c2ccccc2Sc2ccccc21	72.2% (inactive) and 44.2% (inactive) and 20.3% (inactive)	85.1% and 62.8% and 90.9%	-9% (inactive)	0.9 (inactive)	2.1% (inactive)	1.6%						
C[n+]1cc2c3c(ccc2c2ccc4cc5c(cc4c21)OCO5)OCO3	-0.155% (inactive) and -0.085% (inactive)	0.535% and 0%	-2% (inactive)	1 (inactive)	32.4% (inactive)	1.3%						
CCCC(C(=O)OCCN(CC)CC)(c1ccccc1)c1ccccc1	-0.02% (active) and 10.3% (inactive) and 0.005% (inactive)	85.1% and 64.2% and 90.3%	-6% (inactive)	0.9 (inactive)	0% (inactive)	1.1%						
CCCCCN(CCCCC)C(=O)C(CCC(=O)O)NC(=O)c1ccc(Cl)c(Cl)c1 (centres undefined)	72.3% (inactive) and 35.5% (inactive)	92.1% and 74.5%	-5% (inactive)	0.9 (inactive)	-0.8% (inactive)	-0.1%						
CC(=O)Oc1ccccc1C(=O)O	80.4% (inactive) and 75.4% (inactive) and 33.3% (inactive)	71.3% and 95.3% and 127%	-3% (inactive)	1 (inactive)	-0.3% (inactive)	0.2%						
Cc1nnc(SCC2=C(C(=O)O)N3C(=O)[C@@H](NC(=O)Cn4cnnn4)[C@H]3SC2)s1	82.1% (inactive) and 85.3% (inactive) and 68.8% (inactive)	98.8% and 78.7% and 99.1%	-3% (inactive)	0.9 (inactive)	0.1% (inactive)	0.2%						
Cc1nc2sccn2c(=O)c1CCN1CCC(=C(c2ccc(F)cc2)c2ccc(F)cc2)CC1	16.8% (inactive)	91.8%	0% (inactive)	0.9 (inactive)	13.4% (inactive)	4.3%						
CC(=O)OC(C)C[N+](C)(C)C (centres undefined)	94% (inactive) and 73.8% (inactive) and 58% (inactive)	94.5% and 73.8% and 92.8%	-2% (inactive)	0.9 (inactive)	1.5% (inactive)	3.2%						
C[C@]12CC[C@@H]3c4ccc(O)cc4CC[C@H]3[C@@H]1CCC2=O	74.7% (inactive) and 24.8% (inactive)	91.5% and 73.5%	-4% (inactive)	1 (inactive)	2.2% (inactive)	-0.2%						
CC(CN(C)C)CN1c2ccccc2CCc2ccccc21 (centres undefined)	54.2% (inactive) and 101% (inactive) and 48.3% (inactive)	103% and 83.8% and 93.4%	-4% (inactive)	1 (inactive)	-1.5% (inactive)	-0.7%						

Structure (SMILES)	parasite load remaining [1]	viability [1]	inhibition [2]	fluorescence ratio (interference) [3]	nuclear beta-catenin stimulation ([4]; at 10 µM)	nuclear beta-catenin stimulation ([4]; stimulation, at 2 µM)	fluorescence ratio [5]	inhibition [6]	inhibition [7]	fluorescence ratio [8]	z-score [9]	outcome [9]
CO[C@@]1(NC(=O)CSCC#N)C(=O)N2C(C(=O)O)=C(CSc3nnnn3C)CS[C@@H]21	86% (inactive)	102%	-5% (inactive)	1 (inactive)	0.4% (inactive)	0.7%						
COC(=O)[C@H]1[C@H]2C[C@@H]3c4[nH]c5cc(OC)ccc5c4CCN3C[C@H]2C[C@@H](OC(=O)c2cc(OC)c(OC)c(OC)c2)[C@@H]1OC	23.5% (inactive) and 21.7% (inactive) and 13.3% (active)	102% and 74.9% and 89.3%	-4% (inactive)	1 (inactive)	1.8% (inactive)	2.2%						
CN1CCN(C2=Nc3cc(F)ccc3Cc3ccccc32)CC1	91.4% (inactive) and 40.9% (inactive)	62.6% and 67%			-1.1% (inactive)	-3%	0.91 (inactive)	-1.97% (inactive)	1.97% (inactive)	0.9 (inactive)	-0.511 (inactive)	
NC(=O)OCC(COC(N)=O)c1ccccc1	83.2% (inactive) and 111% (inactive)	105% and 75.3%	-1% (inactive)	1 (inactive)	-1.9% (inactive)	0%	1.05 (inactive)	-2.77% (inactive)	-3.18% (inactive)	0.9 (inactive)	0.0538 (inactive)	
CC(N)C12CC3CC(CC(C3)C1)C2 (centres undefined)	59.2% (inactive) and 69.6% (inactive) and 54.8% (inactive)	94.8% and 97.2% and 73%			1.8% (inactive)	0.3%	1.02 (inactive)	-2.27% (inactive)	1.81% (inactive)	1.03 (inactive)		
C[C@@H]1C[C@H]2[C@@H]3C[C@H](F)C4=CC(=O)C(Cl)=C[C@]4(C)[C@@]3(F)[C@@H](O)C[C@]2(C)[C@@]1(O)C(=O)CO	117% (inactive)	79.4%			1.5% (inactive)	1.3%	1 (inactive)	6.73% (inactive)	7.6% (inactive)	0.96 (inactive)		
Nc1ccc(O)c(C(=O)O)c1	86.6% (inactive) and 106% (inactive) and 16.7% (inactive)	71.9% and 101% and 72%			2% (inactive)	0.6%	0.94 (inactive)	3.56% (inactive)	2.21% (inactive)	0.94 (inactive)	-0.236 (inactive)	
c1cnc(N2CCN(Cc3ccc4c(c3)OCO4)CC2)nc1	105% (inactive) and 100% (inactive) and 31.2% (inactive)	78.5% and 71.3% and 101%	-1% (inactive)	1 (inactive)	0.7% (inactive)	4.1%	1.01 (inactive)	-5.94% (inactive)	-0.87% (inactive)	0.96 (inactive)	-0.0568 (inactive)	
NS(=O)(=O)Cc1noc2ccccc12	75.4% (inactive) and 46.4% (inactive)	89.2% and 110%			0.1% (inactive)	0.4%	1 (inactive)	-6.82% (inactive)	-4.29% (inactive)	1 (inactive)		
CC(=O)Oc1ccccc1C(=O)Nc1ncc([N+](=O)[O-])s1	0.07% (inactive)	55.1%			13.9% (inactive)	2%	1 (inactive)	2.77% (inactive)	4.52% (inactive)	1 (inactive)	-0.0903 (inactive)	
CC(=O)Nc1ccc(CC(=O)O)cc1	119% (inactive)	78.7%			-0.2% (inactive)	0.4%	1.02 (inactive)	0.4% (inactive)	-2.41% (inactive)	0.93 (inactive)	-0.00496 (inactive)	
Nc1[nH]c(=O)ncc1F	85.3% (inactive) and 51.1% (inactive) and 109% (inactive)	93.3% and 117% and 86.7%			0.9% (inactive)	1.7%	1.01 (inactive)	-6.73% (inactive)	-1.64% (inactive)	0.97 (inactive)	-0.751 (inactive)	
CCOC(=O)O[C@]1(C(=O)OCCl)CC[C@H]2[C@@H]3CCC4=CC(=O)C=C[C@]4(C)[C@H]3[C@@H](O)C[C@@]21C	196% (inactive)	72.9%			-1.2% (inactive)	-0.3%	1.04 (inactive)	-0.4% (inactive)	4.52% (inactive)	1.05 (inactive)		
CC(C)[C@H](N)C(=O)OCCOCn1cnc2c(=O)[nH]c(N)nc21	172% (inactive) and 103% (inactive) and 32.5% (inactive)	88% and 76.1% and 74%			0.1% (inactive)	2.1%	1.06 (inactive)	-4.36% (inactive)	-4.72% (inactive)	1.03 (inactive)		inactive
C[C@H]1COc2c(C3(N)CC3)c(F)cc3c(=O)c(C(=O)O)cn1c23	143% (inactive) and 21.7% (inactive)	89.8% and 67.5%			1.2% (inactive)	0.2%	1.05 (inactive)	5.15% (inactive)	-0.1% (inactive)	1.02 (inactive)	0.653 (inactive)	
C#C[C@]1(O)CC[C@H]2[C@@H]3[C@H](C)CC4=C(CCC(=O)C4)[C@H]3CC[C@@]21C	43.6% (inactive) and 8.38% (inactive)	76.2% and 73.5%			7.4% (inactive)	0.8%	0.99 (inactive)	0.66% (inactive)	1.18% (inactive)	0.99 (inactive)		
